Experimental data as given in PubChem BioAssay (EPA / NIEHS).
Records with an inconclusive call do not appear. Active and inactive are the calls of the source. The calls were made as follows, unless noted: active = hit-call score of the fitted dose curve at least 0.9, where 1 is the maximum; inactive = score below 0.9.

Legend:
TIMP1, TIMP1 (gene 7076) = experiment: LTEA_HepaRG_TIMP1: Life Technologies and Expression Analysis (LTEA) Assay for TIMP1 using HepaRG (AID 2283534); details: mRNA level, 48 h; actives raise or lower the signal
How it was run: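 Differentiated HepaRG cells exposed 48 h in serum-free induction medium, duplicates, eight half-log concentrations from 100 uM in 0.5% DMSO. TIMP1 mRNA by qRT-PCR normalized to ACTB, GAPDH, POLR2A; bidirectional fitting against DMSO.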

[1] = read-out: Tumor necrosis factor receptor 1 (TNFRSF1A), TNFRSF1A (gene 7132); experiment: LTEA_HepaRG_TNFRSF1A: Life Technologies and Expression Analysis (LTEA) Assay for Tumor necrosis factor receptor 1 (TNFRSF1A) using HepaRG (AID 2283535); details: mRNA level, 48 h; actives raise or lower the signal
How it was run: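 Differentiated HepaRG cells in serum-free induction medium, exposed 48 h in duplicate to 8 half-log concentrations up to 100 uM in 0.5% DMSO. TNFRSF1A mRNA by Fluidigm TaqMan qRT-PCR, normalized to ACTB, GAPDH, POLR2A; bidirectional fit.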

[2] = read-out: Thyroid Hormone Responsive (THRSP), THRSP (gene 7069); experiment: LTEA_HepaRG_THRSP: Life Technologies and Expression Analysis (LTEA) Assay for Thyroid Hormone Responsive (THRSP) using HepaRG (AID 2283536); details: mRNA level, 48 h; actives raise or lower the signal
How it was run: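 Differentiated human HepaRG cells were exposed in duplicate for 48 h in serum-free induction medium to eight concentrations (top 100 uM, half-log steps, 0.5% DMSO). Expression was quantified by TaqMan qRT-PCR, normalized to ACTB, GAPDH and POLR2A, with bidirectional fitting against DMSO.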

[3] = read-out: Cellular tumor antigen p53 (Homo sapiens) (UniProt P04637); experiment: LTEA_HepaRG_TP53: Life Technologies and Expression Analysis (LTEA) Assay for Tumor Protein P53 (TP53) using HepaRG (AID 2283537); details: mRNA level, 48 h; actives raise or lower the signal
How it was run: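 TP53 transcript measured by qRT-PCR, normalized to three housekeeping genes, after 48 h treatment of human HepaRG cultures with chemicals from 100 uM downward in half-log steps (0.5% DMSO vehicle, serum-free induction medium). Up- or down-regulation fitted against DMSO.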

[4] = read-out: UDP glucuronosyltransferase (UGT1A1), UGT1A1 (gene 54658); experiment: LTEA_HepaRG_UGT1A1: Life Technologies and Expression Analysis (LTEA) Assay for UDP glucuronosyltransferase (UGT1A1) using HepaRG (AID 2283538); details: mRNA level, 48 h; actives raise or lower the signal
How it was run: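 Differentiated human HepaRG cells in serum-free induction medium were exposed in duplicate for 48 h to eight half-log concentrations up to 100 uM in 0.5% DMSO. UGT1A1 mRNA was quantified by TaqMan qRT-PCR, normalized to ACTB, GAPDH and POLR2A, and fitted bidirectionally against DMSO.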

[5] = read-out: UDP glucuronosyltransferase (UGT1A6), UGT1A6 (gene 54578); experiment: LTEA_HepaRG_UGT1A6: Life Technologies and Expression Analysis (LTEA) Assay for UDP glucuronosyltransferase (UGT1A6) using HepaRG (AID 2283539); details: mRNA level, 48 h; actives raise or lower the signal
How it was run: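 Differentiated HepaRG cells, ~100,000/well, were exposed for 48 h in serum-free induction medium with 0.5% DMSO to 8-point half-log series topping at 100 uM, in duplicate. mRNA measured by Fluidigm TaqMan qRT-PCR, normalized to ACTB, GAPDH and POLR2A.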

[6] = read-out: X-box binding protein 1 (XBP1), XBP1 (gene 7494); experiment: LTEA_HepaRG_XBP1: Life Technologies and Expression Analysis (LTEA) Assay for X-box binding protein 1 (XBP1) using HepaRG (AID 2283540); details: mRNA level, 48 h; actives raise or lower the signal
How it was run: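 Differentiated human HepaRG cells in serum-free induction medium exposed 48 h in duplicate to eight half-log concentrations up to 100 uM in 0.5% DMSO. XBP1 mRNA measured by Fluidigm TaqMan qRT-PCR, normalized to ACTB, GAPDH, POLR2A; bidirectional fitting against DMSO.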

[7] = LTEA_HepaRG_LDH_cytotoxicity: Cytotoxicity Assessment in the Life Technologies and Expression Analysis (LTEA) Assay (AID 2283563; active = hit-call score of the fitted dose curve at least 0.9, where 1 is the maximum;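 as to AC50: LDH activity released into spent culture medium as a marker of cell death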)
How it was run: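 Differentiated HepaRG cells in serum-free induction medium, exposed 48 h in duplicate to 8 half-log concentrations up to 100 uM in 0.5% DMSO. Cytotoxicity from LDH measured in spent medium, fit relative to DMSO.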

[8] = ATG_XTT_Cytotoxicity: Cytotoxicity Assessment in the Attagene TRANS-FACTORIAL HepG2 Assay (AID 2283584; active = hit-call score of the fitted dose curve at least 0.9, where 1 is the maximum)
How it was run: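 HepG2 cells transiently transfected with GAL4-UAS multiple reporter units, dosed 24 h; cytotoxicity read by XTT as loss of signal versus DMSO baseline.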

[9] = TOX21_p53_BLA_p2_viability: Viability Assessment in the Tox21 HCT-116 p53 Agonism Beta-lactamase Assay, Phase 2 (AID 2283591; active = hit-call score of the fitted dose curve at least 0.9, where 1 is the maximum;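 also: compound exposure lasted 16 h at 37 °C; actives lower the ATP signal meaning cytotoxicity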)
How it was run: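 HCT-116 p53-bla cells (4000/well) rested 5 h at 37C, then received compounds in DMSO (217-fold dilution) for 16 h at 37C, 5% CO2. After the CCF4 read, CellTiter-Glo was added; ATP luminescence was read after 30 min at room temperature.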

Measured: AC50

Cellular tumor antigen p53 (Homo sapiens), sequence (P04637 whole entry, looked up): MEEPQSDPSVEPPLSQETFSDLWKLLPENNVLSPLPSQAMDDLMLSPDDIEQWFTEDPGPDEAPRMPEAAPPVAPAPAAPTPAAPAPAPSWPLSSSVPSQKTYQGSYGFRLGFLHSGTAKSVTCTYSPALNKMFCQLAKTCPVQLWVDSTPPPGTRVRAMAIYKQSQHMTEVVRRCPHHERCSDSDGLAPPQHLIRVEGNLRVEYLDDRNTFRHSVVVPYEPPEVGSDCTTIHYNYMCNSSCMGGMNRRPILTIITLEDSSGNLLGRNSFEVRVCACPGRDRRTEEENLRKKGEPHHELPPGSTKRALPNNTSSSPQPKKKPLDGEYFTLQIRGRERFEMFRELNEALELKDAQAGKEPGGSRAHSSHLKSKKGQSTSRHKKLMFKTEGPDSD

CNc1cnn(-c2cccc(C(F)(F)F)c2)c(=O)c1Cl
active: [4] 16.1 µM
not listed: [8] | [9]
inactive: all other assays above

CCCOCC(=Nc1ccc(Cl)cc1C(F)(F)F)n1ccnc1
active: TIMP1, TIMP1 (gene 7076) 88.9 µM | [1] 93.7 µM | [2] 19.1 µM | [3] 86.9 µM | [4] 3.03 µM | [5] 69 µM | [7] 78.9 µM | [9] 23.7 µM
inactive: [6] | [8]

CCOP(=S)(OCC)OC(Cl)C(Cl)(Cl)Cl (stereo unspecified)
active: [4] 30.7 µM
not listed: [8] | [9]
inactive: all other assays above

C#CCC1=C(C)C(OC(=O)C2C(C=C(C)C)C2(C)C)CC1=O (stereo unspecified)
active: [2] 88.9 µM | [9] 45.8 µM
inactive: all other assays above

CCOP(=S)(Oc1cnc(C(C)(C)C)nc1)OC(C)C (stereo unspecified)
active: [2] 68.5 µM | [6] 50 µM
not listed: [8] | [9]
inactive: all other assays above

CC[C@H](C)[C@H]1O[C@]2(C=C[C@@H]1C)C[C@@H]1C[C@@H](C/C=C(\C)[C@@H](O[C@H]3C[C@H](OC)[C@@H](O[C@H]4C[C@H](OC)[C@@H](NC)[C@H](C)O4)[C@H](C)O3)[C@@H](C)/C=C/C=C3\CO[C@@H]4[C@H](O)C(C)=C[C@@H](C(=O)O1)[C@]34O)O2
inactive: TIMP1, TIMP1 (gene 7076) | [2]
active: [1] 12 µM | [3] 86.7 µM | [4] 12.7 µM | [5] 12.5 µM | [6] 12.8 µM | [7] 18.2 µM | [9] 13.5 µM

C#CC(C)(C)NC(=O)c1cc(Cl)cc(Cl)c1
active: [4] 13 µM
inactive: all other assays above

COc1ccc(C(=CC(=O)N2CCOCC2)c2ccc(Cl)cc2)cc1OC
active: [2] 63.8 µM | [4] 11.1 µM
inactive: all other assays above

CNC(=O)Oc1cccc2c1OC(C)(C)O2
not listed: [8] | [9]
inactive: all other assays above

CCC(=O)Nc1ccc(Cl)c(Cl)c1
active: [4] 26.7 µM
inactive: all other assays above

CCCCOC(=O)[C@@H](C)Oc1ccc(Oc2ccc(C#N)cc2F)cc1
active: [4] 49.8 µM
not listed: [8]
inactive: all other assays above

CNC(=O)ON=C(C)SC
not listed: [8] | [9]
inactive: all other assays above

COc1cc(OC)nc(Sc2cccc(Cl)c2C(=O)O)n1
not listed: [8]
inactive: all other assays above

CCc1cccc(C)c1N(C(=O)CCl)C(C)COC (stereo unspecified)
active: [4] 20.5 µM
inactive: all other assays above

CN(C)C(=O)Nc1cccc(C(F)(F)F)c1
active: TIMP1, TIMP1 (gene 7076) 78.8 µM | [1] 81 µM | [4] 1.22 µM
not listed: [8] | [9]
inactive: all other assays above

CSc1nc(NC(C)C)nc(NC(C)C)n1
active: [2] 76.7 µM | [4] 2.47 µM | [6] 50 µM
not listed: [8] | [9]
inactive: all other assays above

Cc1nn(-c2cc(NS(C)(=O)=O)c(Cl)cc2Cl)c(=O)n1C(F)F
active: [4] 18.4 µM
not listed: [8] | [9]
inactive: all other assays above

CCOP(=O)(NC(C)C)Oc1ccc(SC)c(C)c1 (stereo unspecified)
active: [4] 50 µM
inactive: all other assays above

CC(Oc1cccc(Cl)c1)C(=O)O (stereo unspecified)
active: [4] 10.1 µM
not listed: [8] | [9]
inactive: all other assays above

CCOC(=O)CC(SP(=O)(OC)OC)C(=O)OCC (stereo unspecified)
not listed: [8]
inactive: all other assays above

CCOP(=S)(OCC)Oc1ccc2c(C)c(Cl)c(=O)oc2c1
active: [2] 14.8 µM | [4] 3.4 µM
inactive: all other assays above

CCCCN(CC)c1c([N+](=O)[O-])cc(C(F)(F)F)cc1[N+](=O)[O-]
active: [4] 32.2 µM
not listed: [8] | [9]
inactive: all other assays above

CC(COc1ccc(Oc2ccccc2)cc1)Oc1ccccn1 (stereo unspecified)
active: [2] 16.3 µM | [4] 8.3 µM
not listed: [8]
inactive: all other assays above

C[N+]1(C)CCCCC1
not listed: [8] | [9]
inactive: all other assays above

CN1COCN(Cc2cnc(Cl)s2)C1=N[N+](=O)[O-]
not listed: [8] | [9]
inactive: all other assays above

CCCCOC(=O)c1ccccc1C(=O)O
active: [4] 17 µM
not listed: [8]
inactive: all other assays above

CCC(CC)Nc1c([N+](=O)[O-])cc(C)c(C)c1[N+](=O)[O-]
active: [2] 36.7 µM | [4] 28.2 µM
inactive: all other assays above

S=C1NCCN1
not listed: [8]
inactive: all other assays above

CC1=NNC(=O)N(/N=C/c2cccnc2)C1
active: [2] 12.9 µM
not listed: [8] | [9]
inactive: all other assays above

COc1cccc(C(=O)NN(C(=O)c2cc(C)cc(C)c2)C(C)(C)C)c1C
active: [2] 12.2 µM | [4] 2.32 µM
not listed: [8]
inactive: all other assays above

COP(=O)(OC)SCn1c(=O)oc2cc(Cl)cnc21
inactive: TIMP1, TIMP1 (gene 7076) | [3] | [6]
active: [1] 0.262 µM | [2] 73.4 µM | [4] 9.92 µM | [5] 9.92 µM | [7] 74.2 µM

CC(C)[C@H](C(=O)O[C@H](C#N)c1cccc(Oc2ccccc2)c1)c1ccc(Cl)cc1
active: [4] 23.8 µM
not listed: [8] | [9]
inactive: all other assays above

CSc1nnc(C(C)(C)C)c(=O)n1N
active: [4] 9.92 µM
not listed: [8] | [9]
inactive: all other assays above

CCCOc1nn(C(=O)NS(=O)(=O)c2ccccc2C(=O)OC)c(=O)n1C
not listed: [8] | [9]
inactive: all other assays above

CCOP(=O)(OCC)Oc1cc(C)nc(C(C)C)n1
not listed: [8] | [9]
inactive: all other assays above
